This note sets out measurements from ChEMBL document CHEMBL3988442, “University of Dundee, Small-Polar-MMV Screening Library” (2021).

In all, about 66,000 compounds went through this assay and about 960 (1.5%) showed an effect of 50% or more. The sample as a whole holds a higher share of strong results than the screen did.

The assay has as its system Trypanosoma brucei. Put plainly: Trypanosoma brucei 72 hour study. The format is functional, organism-based. Also noted: scale not given: in the data most compounds retested in dose-response had high values.

Take `O=C(O)C(F)(F)F.O=C(c1ccnnc1)N1CC[C@]2(C[C@H](Oc3ncccc3F)CO2)C1`: for the setting “30 µM, 30.03 µM”, the “Percent Effect” value is -5.807%.

In the case of `COc1ccc(CNC(=O)Nc2ccc(S(=O)(=O)C(F)F)cc2)cc1`, under “30 µM, 30.03 µM”, the “Percent Effect” value is listed as -8.777%.

`Cn1ccc(CNC(=O)Nc2ccc(S(=O)(=O)C(F)F)cc2)c1`: the “Percent Effect” value (30 µM, 30.03 µM) is reported as -7.299%.

Turning to `CN(C)c1ccc(CNC(=O)Nc2ccc(S(=O)(=O)C(F)F)cc2)cc1`, the “Percent Effect” value (30 µM, 30.03 µM) stood at 71.22%.

With `COCCNC(=O)CN1CCN(c2nc(C)cs2)CC1`, the “Percent Effect” value (10 µM) is listed as -57.99%.

As to `CC(C)C(=O)Nc1ccc(Oc2ccc3c(c2)OCO3)nc1`, the “Percent Effect” value (30 µM, 30.03 µM) is -14.33%.

For the molecule `CCC(=O)NCCCn1c(-c2cccnc2C)cc2cccnc21.Cl`, the “Percent Effect” value (30.3 µM, […]) is recorded as -13.2%.

With `CCN(Cc1cccs1)C(=O)c1ccc(=O)n(C)c1`, the “Percent Effect” value (30.3 µM, […]) was -2.313%.

Consider `COCCN(Cc1cccs1)C(=O)c1ccc(=O)n(C)c1`, for which, under “30.3 µM, […]”, the “Percent Effect” value is recorded as -3.424%.

For the molecule `CN(Cc1cccs1)C(=O)c1ccc(=O)n(C)c1`, for the setting “30.3 µM, […]”, the “Percent Effect” value was determined as 98.98%.

Turning to `COc1ccc(NC(=O)Cn2nc(C)c(C)cc2=O)cc1OC`, the “Percent Effect” value (30.3 µM, […]) is -10.01%.

As for `COc1ccc(NC(=O)Cn2nc(C)c(C)cc2=O)cc1`, the “Percent Effect” value (30 µM, 30.03 µM) is -33.88%.

On to `CC(=O)c1c(C)nn(CC(=O)Nc2ccc(Br)cc2)c1C`, for which the “Percent Effect” value (30.3 µM, […]) was found to be 101.3%.

Turning to `Cc1cc(=O)n(CC(=O)Nc2ccc(Cl)cc2)nc1C`, the “Percent Effect” value (30 µM, 30.03 µM) is listed as -26.52%.

With `CC(=O)c1c(C)nn(CC(=O)Nc2ccc(F)cc2)c1C`, under “30.3 µM, […]”, the “Percent Effect” value is -35.96%.

For the molecule `COc1ccc(NC(=O)Cn2nc(C)c(C(C)=O)c2C)cc1`, the “Percent Effect” value (30.3 µM, […]) is reported as 101.9%.

Turning to `Cc1ccc(Nc2nccc(C3CCN(CC(N)=O)C3)n2)nc1` (stereo not given), the “Percent Effect” value (30.3 µM, […]) is -50.23%.

On to `O=C(O)C(F)(F)F.O=C(c1ccccc1)N1CCC[C@]2(C[C@@H](OCc3ccccn3)CO2)C1`, for which the “Percent Effect” value (30.3 µM, […]) is -136.6%.

In the case of `O=C(C1CC1)N1CCCC1c1nnc2n1CCCCC2` (stereo not given), the “Percent Effect” value (30 µM, 30.03 µM) is on record as -31.5%.

As to `CN(C)C(=O)CN1CCn2cc(Cn3cccn3)nc2C1.O=C(O)C(F)(F)F.O=C(O)C(F)(F)F`, where the note is “30 µM, 30.03 µM”, the “Percent Effect” value is -43.32%.

`CCNc1cc2c(nn1)CCN(C(=O)c1cc3cccc(C)c3o1)C2`: the “Percent Effect” value reads like this: (10 µM) -32.26%; (30.3 µM, […]) 29.79%.

Take `CC(C)CN1Cc2nc(N3CCCC(C)C3)ncc2C1=O` (stereo not given): the “Percent Effect” value (30 µM, 30.03 µM) was -5.722%.

Turning to `Cl.Cl.O=C(CN1CCN(CC(O)C2CC2)CC1)NCc1ccccc1Cl` (stereo not given), under “30.3 µM, […]”, the “Percent Effect” value is -15.94%.

As for `COc1ccc(C(=O)NCCCOC(C)c2ccccc2)c(OC)c1` (stereo not given), the “Percent Effect” value (30.3 µM, […]) was 17.87%.

With `Cc1nc2c(c(NCC(O)C(F)(F)F)n1)CCNCC2` (stereo not given), the “Percent Effect” value (30 µM, 30.03 µM) is reported as -77.95%.

In the case of `OC(CNc1ncnc2c1CCNCC2)C(F)(F)F` (stereo not given), the “Percent Effect” value (30 µM, 30.03 µM) is -18.54%.

As to `OC(CNc1nc(C2CCCC2)nc2c1CCNCC2)C(F)(F)F` (stereo not given), the “Percent Effect” value (30 µM, 30.03 µM) stood at 99.48%.

Turning to `N#Cc1cccc(CN2CCC3(CC2)CC(c2ccncc2)C(=O)N3)c1.O=C(O)C(F)(F)F.O=C(O)C(F)(F)F` (stereo not given), the “Percent Effect” value (30 µM, 30.03 µM) was 43.46%.

As for `CCOc1ncccc1NC(=O)c1cc(C)c(C)s1`, the “Percent Effect” value (30 µM, 30.03 µM) is reported as 63.47%.

`CCOc1ncccc1NC(=O)c1ccc(C)s1`: the “Percent Effect” value (30 µM, 30.03 µM) is -25.8%.

With `CCOc1ncccc1NC(=O)c1cc(C)sc1C`, under “30 µM, 30.03 µM”, the “Percent Effect” value was -36.47%.

For the molecule `O=C(O)C(F)(F)F.O=C1COC2(CCN(CC3CC3)CC2)CN1c1ccsc1`, under “30.3 µM, […]”, the “Percent Effect” value was determined as -336%.

In the case of `CCn1cc(NC(=O)C(C)n2ncc(Cl)c2C)c(C(=O)NC)n1` (stereo not given), the “Percent Effect” value (30 µM, 30.03 µM) is on record as -19.95%.

On to `COc1cc(C2Nc3cc(Cl)ccc3C3=NCCN32)cc(OC)c1OC` (stereo not given), for which the “Percent Effect” value (30.3 µM, […]) is listed as 19.53%.

Regarding `Cc1ccc(NC(=O)c2cc(S(=O)(=O)N3CCCCC3)c[nH]2)cc1F`, the “Percent Effect” value (30 µM, 30.03 µM) is -33.42%.

In the case of `CN1CC2(CCN(Cc3cccnc3)CC2)c2cccc(F)c21.Cl`, the “Percent Effect” value (30.3 µM, […]) worked out at 100.8%.

As to `Nc1ncc(CN2CCC(O)(c3ccccc3F)CC2)cn1`, the “Percent Effect” value (30.3 µM, […]) is listed as -5.013%.

With `CN1CCCC[C@@H]2[C@H]1[C@@H](c1ccccc1)CCN2C(=O)c1ccncc1`, under “30.3 µM, […]”, the “Percent Effect” value is 2.626%.

For `CN1CCO[C@@H]2CN(C(=O)NCc3ccccc3)CC[C@@H]2C1.O=C(O)C(F)(F)F`, the “Percent Effect” value (30.3 µM, […]) is -54.53%.

On to `CCCNc1cc(-c2c[nH]nc2C2CCN(C(=O)C3CCC3)C2)ccn1` (stereo not given), for which the “Percent Effect” value (30.3 µM, […]) amounted to 99.71%.

`CNC(=O)NC(=O)CN1CCCC(Cc2ccccc2OC)C1` (stereo not given): the “Percent Effect” value (30.3 µM, […]) was 26.83%.

Take `O=C(N1CCOCC1CO)C1(c2cccs2)CCCC1` (stereo not given): where the note is “30.3 µM, […]”, the “Percent Effect” value is -27.69%.

On to `Cc1ccc(S(=O)(=O)N2CCC(S(=O)(=O)c3nncn3C)CC2)cc1C`, for which, under “30 µM, 30.03 µM”, the “Percent Effect” value was -15.11%.

As for `Cc1ccc(C(=O)N2C[C@@H](OCc3cccnc3)[C@H]3OCCC[C@@H]32)o1.O=C(O)C(F)(F)F`, the “Percent Effect” value (30 µM, 30.03 µM) was 5.646%.

On to `CCn1cc(NC(=O)c2c(C)nn(C)c2C)c(C(N)=O)n1`, for which the “Percent Effect” value (30.3 µM, […]) stood at 53.08%.

Consider `CCNC(=O)N1CC(c2nc(Cc3ccccc3)no2)C1`, for which the “Percent Effect” value (30.3 µM, […]) was 0.6321%.

For the molecule `CO[C@H]1CN(C(C)C)C[C@@H]1NC(=O)Nc1ccc2oc(C)cc2c1`, the “Percent Effect” value (30 µM, 30.03 µM) is on record as -77.41%.

Turning to `Cc1cnn(C2CN(Cc3noc(C4CC4)n3)C2)c1`, where the note is “30.3 µM, […]”, the “Percent Effect” value is recorded as -128.4%.

Regarding `O=C(CN1CCCCC1)N1CCC(c2cc(=O)n3c(n2)CCCCC3)C1.O=C(O)CC(O)(CC(=O)O)C(=O)O` (stereo not given), where the note is “30.3 µM, […]”, the “Percent Effect” value is reported as -11%.

Take `CNc1ncc(-c2ccc(NC(=O)[C@@H]3CCCCN3)cc2)cn1`: under “30.3 µM, […]”, the “Percent Effect” value amounted to 7.595%.

As for `CCn1ncc(-c2cc(C(F)F)nc3sc(C(N)=O)c(N)c23)c1C`, the “Percent Effect” value (30 µM, 30.03 µM) stood at 26.92%.

Regarding `COc1ccc(OCCc2cc(C3CNCCO3)nn2C)cc1` (stereo not given), the “Percent Effect” value (30.3 µM, […]) is 1.828%.

For `Fc1cccc(CN2CCC3(CCCN3c3ncccn3)CC2)c1.O=C(O)C(F)(F)F`, the “Percent Effect” value (30.3 µM, […]) was -16.3%.

For the molecule `Cc1cccc(Cc2nc3c([nH]2)CCCNC3=O)c1`, the “Percent Effect” value (30 µM, 30.03 µM) is on record as -3.182%.

On to `Cc1ccc(C)c(NC(=O)c2cc(S(=O)(=O)N3CCSCC3)c[nH]2)c1`, for which the “Percent Effect” value (30 µM, 30.03 µM) is given as 69.72%.

Take `Cc1ccc(CNC2CCCc3c2cnn3Cc2ccccc2)s1.Cl` (stereo not given): under “30.3 µM, […]”, the “Percent Effect” value is 15.28%.

With `CC(C)c1nccn1CCCNC(=O)c1ccc(-c2cn[nH]c2)nc1`, the “Percent Effect” value (30 µM, 30.03 µM) is listed as 3.874%.

For `CNC(=O)CN1CCOCC2(C1)CN(C(=O)C(C)C)CCO2.O=C(O)C(F)(F)F` (stereo not given), where the note is “30 µM, 30.03 µM”, the “Percent Effect” value is on record as -6.033%.

On to `CC1=CC[C@@H]2CN(C(=O)c3ccc(-c4nnn(C)n4)cc3)C[C@@H]2C1`, for which the “Percent Effect” value (30 µM, 30.03 µM) is reported as 59.61%.

Turning to `Cc1cc(C)c2cc(CNC(C)C)c3nn(C)c(=O)n3c2c1`, the “Percent Effect” value (30.3 µM, […]) was 99.68%.

As to `Cc1nc(CNC(=O)Nc2ccc3c(ccn3CCN(C)C)c2)no1`, where the note is “30.3 µM, […]”, the “Percent Effect” value is -6.711%.

Consider `Cl.Fc1ccccc1Cn1c(C2CCNCC2)cc2cccnc21`, for which the “Percent Effect” value (30.3 µM, […]) is listed as 37.09%.

On to `COCCNC(=O)[C@H]1C[C@@H]2CCN(c3ccccc3)C[C@H]2O1.O=C(O)C(F)(F)F`, for which, for the setting “30.3 µM, […]”, the “Percent Effect” value is -28.03%.

`COC(=O)[C@H](CCSC)NC(=O)Cc1c(C)nn(-c2ccccc2)c1C`: the “Percent Effect” value (30 µM, 30.03 µM) came out at 101%.
